High-throughput results as filed in PubChem.
A selection: hits, their analogues and other compounds. The true share with any hit is near 2.8%.
CtBP-E1A inh = qHTS Assay for Inhibitors of the CtBP/E1A Interaction; actives 0.49% (n = 340,000); activity change, % (concentration not given with the values); AlphaScreen GST-E1A/His-CtBP binding, 1536-well; stronger effect = lower value; in the data active = activity change below about -65%; inconclusive = mostly about -30% to -63%; also: % is scaled to controls: 0 for no effect and ±100 for the full control effect
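Steps: dispense buffer (Tris pH 8.0, NaCl 300 mM, TCEP 1 mM, BSA, Tween 20); add 5X protein mix (GST-E1A, His-CtBP, 125 nM each); pin 23 nL compound; 2 h at 37 °C, dark; add 5X beads (50 ug/mL); 1 h; read.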
Six1-Eya2 blk = qHTS Assay for Inhibitors of the Six1/Eya2 Interaction; Homeobox protein SIX1 (Homo sapiens) + Protein phosphatase EYA2 (Homo sapiens), …; AlphaScreen GST-Six1/His-Eya2 binding, biochemical; stronger effect = lower value; activity change, % (test concentration not listed); actives 0.56% (n = 360,000); in the data active = activity change below about -65%; inconclusive = mostly about -30% to -63%; also: % is scaled to controls: 0 for no effect and ±100 for the full control effect
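Six1/Eya2 binding was read as AlphaScreen signal after compounds were pinned into GST-Six1 plus His-tagged Eya2 (5X stock 250/500 nM) in pH 8.0 Tris/NaCl/TCEP buffer, beads added, then incubated 1 h, 37 C, dark.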
ATXN2 expr inh = Primary qHTS for Inhibitors of ATXN expression | HEK-293 ATXN2-luciferase reporter, luminescence, 24 h | Potency, µM (top dose mostly 57 µM), without a hit: at the highest dose activity change, negative = inhibition, hits mostly inhibitors | actives 0.72% (n = 360,000); also: potency is read from the fitted curve at half-maximal effect; % is scaled to controls: 0 for no effect and ±100 for the full control effect; nearly all actives have a fitted effect of over 55% in size
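qHTS (up to 57 uM final) was run with 24 h compound exposure of reporter cells at 37 °C. Each well was multiplexed: SteadyGlo luminescence measured ATXN2-luciferase expression after a fluorogenic Gly-Phe-AFC viability readout (25 uM final).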
TGFb SMAD3 inh = qHTS for Inhibitors of TGF-b. HepG2 CAGA-GFP TGF-b/SMAD3 reporter, GFP fluorescence, 18 h; TGF-beta stimulated, 500 pg/mL final. Potency, µM (highest dose often 46.1 µM), without a hit: at the top dose activity, negative = inhibition, usual class: inhibitors. actives 1.2% (n = 410,000). AID 588855, 2011; also: potency is read from the fitted curve at half-maximal effect; % is scaled to controls: 0 for no effect and ±100 for the full control effect; nearly all actives have a fitted effect of over 65% in size
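Per well, imaged GFP fluorescence of HEPG2 CAGA-GFP cells gives the signal; cells get compound, then TGF-beta (500 pg/mL final), 18 h at 37 degrees C; %Activity versus -TGF-beta and +DMSO controls.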
HepG2 viability = qHTS for Inhibitors of TGF-b: Cytotox Counterscreen | HepG2 CAGA-GFP viability, ATP luminescence, 18 h | Potency, µM (titrated, usually from 46.1 µM), for inactives: top-dose activity change, negative = cytotoxicity, actives largely listed as cytotoxic | actives 0.76% (n = 410,000) | AID 588856, 2011; also: potency is read from the fitted curve at half-maximal effect
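HepG2 CAGA-GFP cells (1000/well, DMEM with 1% FBS) received compound, then TGF-beta at 500 pg/mL final, and were incubated 18 hours at 37 degrees C. Viability was read by CellTiter-Glo luminescence. Media-only wells were set as complete cell-killing and DMSO as no toxicity.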
ATXN viability = Viability Counterscreen for Primary qHTS for Inhibitors of ATXN expression; AID 651635, 2014; S2 cells (HEK-293 line with an ATXN2-luciferase reporter) viability, CellTiter-Fluor protease fluorescence, 24 h; Potency, µM (top dose mostly 56.7 µM), hits mostly cytotoxic; actives 0.49% (n = 400,000); also: potency is read from the fitted curve at half-maximal effect; nearly all actives have a fitted effect of over 40% in size
* = called active by the depositor; i = inactive; ? = inconclusive; . = not tested or not shown. Unless noted, calls follow the shape of the dose curve; as a rule, active = well fitted curve in the direction sought with a large enough effect; inconclusive = small, poorly fitted or top-dose-only effect, or another doubt; inactive = no such curve, though single readings can be large; an effect the other way counts as inactive or inconclusive.

SMILES	CtBP-E1A inh	Six1-Eya2 blk	ATXN2 expr inh	TGFb SMAD3 inh	HepG2 viability	ATXN viability
CCOc1ccc(Br)cc1C1=NN(C(C)=O)C(c2ccc([N+](=O)[O-])s2)O1 (configuration not stated)	?	-10	-6%	13µM*	-99%	i
Cc1cc(C)nc(S[C@H]2C[C@@H](C(=O)N3CCN(c4ccccc4F)CC3)N(Cc3ccccc3F)C2)n1	.	.	.	.	.	i
Cn1nccc1C(=O)NCC1CCC2(CCN(Cc3cccc4ncccc34)CC2)O1 (configuration not stated)	.	.	.	.	.	i
N#Cc1c(N)nc(SC2CCCCC2=O)c(C#N)c1-c1ccco1 (configuration not stated)	?	-66*	31%	-2%	-17%	i
CCN(CC)c1ccc(NC(=O)CSc2nc(-c3cccs3)cc(C(F)(F)F)n2)cc1	.	.	4%	6%	-2%	i
CN1CC(=O)NC1=NC(=O)Nc1cccc(Cl)c1	.	.	-5%	.	.	.
CSc1ccc(-c2nc3cnccn3c2Nc2ccc3c(c2)OCO3)cc1	-25	-30	5%	5µM*	-36%	i
CC(C)=CCC1=C(OCC(=O)O)C(=O)c2ccccc2C1=O	.	-1	.	14µM*	11µM*	?
CCS(=O)(=O)c1ncc(Cl)c(C(=O)N2CCN(c3cccc(Cl)c3)CC2)n1	.	.	.	1µM*	3.2µM*	.
O=C(O)c1ccccc1Nc1ccccc1C(=O)O	-17	-8	-10%	8%	-5%	i
O=C(O)c1cc(N/N=C/c2ccc3c(c2)OCCO3)ccc1Cl	4	-16	4.5µM*	-10%	-12%	i
CC1(C)CC(=O)C=C(C#CC2(O)CCCCC2)C1	2	12	?	?	10µM*	16µM*
Cc1cc(O)c(C(C)C)cc1N=Nc1ccccc1C(=O)O	-29	-24	6%	?	-51%	?
CC(/C=C1\SC(=O)N(CCCC(=O)O)C1=O)=C\c1ccccc1	-4	-7	1.3µM*	?	-7%	i
CC(NNC(=S)N1CCN(c2ccccn2)CC1)c1nccc2ccccc12 (configuration not stated)	3	-92*	?	?	-12%	11µM*
O=C(O)c1cc(O)c2c(c1)[C@@H]([C@H]1c3cc(C(=O)O)cc(O)c3C(=O)c3c(O[C@@H]4O[C@H](CO)[C@@H](O)[C@H](O)[C@H]4O)cccc31)c1cccc(OC3O[C@H](CO)[C@@H](O)[C@H](O)[C@H]3O)c1C2=O (some centres not stated)	-29	-82*	0%	11µM*	-39%	?
Cc1ccc(S(=O)(=O)CCC(=O)c2ccc(O)cc2O)cc1	3	8	22%	11µM*	11µM*	i
COc1cccc(CNCCc2c[nH]c3ccccc23)c1OCc1ccccc1	?	-28	?	?	11µM*	i
O=Cc1ccc(O)c2ncccc12	-67*	-74*	3.5µM*	4µM*	4.5µM*	.
O=C(C[N+]12CCCc3cccc(c31)CCC2)c1ccc2ccc3cccc4ccc1c2c34	.	.	.	-11%	5%	.
Cn1c(CCCOc2ccc(Cl)cc2Cl)nnc1SCC(=O)Nc1cccc(F)c1	10	2	1%	0%	-37%	i
O=C(CCCOc1ccccc1)N1CCCCC1	10	6	11µM*	19%	-3%	i
CCCN1CCC(=O)N(CCC#N)CC1	.	.	.	2%	32%	.
CCOc1ccccc1N1CCN(C2=C(NS(=O)(=O)c3cccs3)C(=O)c3ccccc3C2=O)CC1	-76*	-65*	-20%	18µM*	-32%	i
Cc1ccc(C(=O)NCCc2nnc3n2CCN(Cc2cc(C)cc(C)c2)CC3)cc1	.	.	.	.	.	i
SMILES	CtBP-E1A inh	Six1-Eya2 blk	ATXN2 expr inh	TGFb SMAD3 inh	HepG2 viability	ATXN viability
COc1ccc(C=Cc2cc(OC)c(OC)c(OC)c2)cc1O	.	.	0%	.	.	.
CNC[C@@H](CC1CCCCC1)NC[C@H](CC(C)C)NCCc1cccc(C(F)(F)F)c1	-5	1	14µM*	?	10µM*	.
COc1ccc(C23CC4CC(CC(C4)C2)C3)cc1C(=O)NCCN(C)C	.	13	.	?	16µM*	.
O=C(Nc1ccc(N2CCN(C(=O)c3ccco3)CC2)c(Cl)c1)c1cc2ccccc2o1	-5	-7	20µM*	1%	-13%	.
CC(C)C[C@H]1CNC(=S)N1CC1CCCN1C[C@H](Cc1ccc(O)cc1)N1C[C@H](Cc2ccccc2)N(CC2CCCCCC2)C1=S (some centres not stated)	-4	-10	-12%	?	-27%	i
COC(=O)C1CCN(Cc2ccc3c(c2)CN(C(=O)C2CCCN(c4ccccn4)C2)CCO3)CC1 (configuration not stated)	.	.	.	.	.	i
Nc1n[nH]c(-c2ccccc2)n1	4	7	2%	-1%	6%	?
O=C(NCCCc1cnc[nH]1)NCCCN(Cc1ccc(Cl)cc1)c1ccc(Br)cn1	.	.	.	?	-58%	.
COCCNc1nc(NCCN2CCNC2=O)c2sccc2n1	9	6	1%	-6%	-5%	i
Cn1cccc1-c1cc(C(=O)N/N=C/c2cc(Br)ccc2O)[nH]n1	-87*	-83*	?	-1%	-21%	?
COC(=O)c1ccc(CN2CCOc3ccc(C(O)c4cccnc4)cc3C2)cc1 (configuration not stated)	.	.	.	.	.	i
N#Cc1ccc2c(=O)n(-c3ccccc3)sc2c1	-11	8	-35%	-34%	-57%	10µM*
Cc1ccccc1C1(CC(=O)N2CC3(C)CC2CC(C)(C)C3)CC(=O)N(Cc2cccnc2)C1=O (configuration not stated)	.	.	.	.	.	i
NS(=O)(=O)Nc1cccc2cccnc12	.	.	.	-5%	8%	.
CCc1cc2c(=O)[nH]c(-c3ccccn3)nc2s1	3	-92*	?	5µM*	-31%	5.6µM*
COc1ccccc1CNC(=O)CCCn1c(=O)c2ccccc2n(CC(=O)Nc2c(C)cc(C)cc2C)c1=O	.	.	14%	14%	0%	i
O=C(Cc1cccs1)NC(c1ccccc1)c1ccccc1	-4	-4	-4%	29%	22%	i
Cn1c(Nc2ccc(C(F)(F)F)cc2)nc2cc(Oc3ccnc(-c4ncc(C(F)(F)F)[nH]4)c3)ccc21	.	.	-19%	.	.	.
